Test results published in the supplement of paper PMC8728848.
This is one part of a sample in which the strongest signals are shown more often than they occur.

What was measured:
Assay in all cases: glycan array binding signal (z-score within array); higher = stronger binding
Settings in all cases: glycan notation: IUPAC condensed, linker removed
[1] = molecular target: Fuc(a1-2)Gal(b1-3)GalNAc(a1-3)[Fuc(a1-2)]Gal(b1-4)GlcNAc
In short: (§1)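 Columns mapping to the same glycan were averaged after glycan names were converted to IUPAC-condensed notation. The data come from 3228 arrays in the Consortium for Functional Glycomics database, limited to those with an available protein sequence. Binding is reported as a within-array Z-score averaged across arrays of one protein sequence and across linkers.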

[2] = molecular target: Fuc(a1-2)Gal(b1-3)GlcNAc(b1-3)[Gal(b1-4)GlcNAc(b1-6)]Gal(b1-4)Glc
In short: as §1

[3] = molecular target: Fuc(a1-2)Gal(b1-4)[Fuc(a1-3)]GlcNAc(b1-3)GalNAc
In short: as §1

[4] = molecular target: Fuc(a1-2)[Gal(a1-3)]Gal(b1-4)GlcNAc(b1-3)GalNAc
In short: as §1

[5] = molecular target: Fuc(a1-2)[GalNAc(a1-3)]Gal(b1-4)GlcNAc(b1-3)GalNAc
In short: as §1

[6] = molecular target: Fuc(a1-2)[GalNAc(a1-3)]Gal(b1-4)[Fuc(a1-3)]GlcNAc
In short: as §1

[7] = molecular target: Fuc(a1-3)[Gal(b1-4)]GlcNAc(b1-2)Man(a1-3)[Fuc(a1-3)[Gal(b1-4)]GlcNAc(b1-2)Man(a1-6)]Man(b1-4)GlcNAc(b1-4)[Fuc(a1-6)]GlcNAc
In short: as §1

[8] = molecular target: Fuc(a1-3)[Gal(b1-4)]GlcNAc(b1-3)Gal(b1-3)[Fuc(a1-4)]GlcNAc
In short: as §1

[9] = molecular target: Fuc(a1-3)[Gal3S(b1-4)]GlcNAc
In short: as §1

[10] = molecular target: Fuc(a1-4)GlcNAc
In short: as §1

[11] = molecular target: Gal(a1-3)Gal(b1-4)GlcNAc(b1-6)GalNAc
In short: as §1

[12] = molecular target: Gal(a1-4)Gal(b1-4)GlcNAc(b1-3)Gal(b1-4)Glc
In short: as §1

[13] = molecular target: Gal(b1-3)GlcNAc(b1-2)Man(a1-3)[Gal(b1-3)GlcNAc(b1-2)Man(a1-6)]Man(b1-4)GlcNAc(b1-4)[Fuc(a1-6)]GlcNAc
In short: as §1

[14] = molecular target: Gal(b1-3)GlcNAc(b1-2)Man(a1-3)[GlcNAc(b1-4)][Gal(b1-3)GlcNAc(b1-2)Man(a1-6)]Man(b1-4)GlcNAc(b1-4)GlcNAc
In short: as §1

[15] = molecular target: Gal(b1-3)[Fuc(a1-4)]GlcNAc(b1-6)GalNAc
In short: as §1

[16] = molecular target: Gal(b1-4)GalNAc(b1-3)[Fuc(a1-2)]Gal(b1-4)GlcNAc
In short: as §1

[17] = molecular target: Gal(b1-4)GlcNAc
In short: as §1

[18] = molecular target: Gal(b1-4)GlcNAc(b1-2)[Gal(b1-4)GlcNAc(b1-4)]Man(a1-3)[GlcNAc(b1-4)][Gal(b1-4)GlcNAc(b1-2)[Gal(b1-4)GlcNAc(b1-6)]Man(a1-6)]Man(b1-4)GlcNAc(b1-4)GlcNAc
In short: as §1

[19] = molecular target: Gal(b1-4)GlcNAc(b1-3)Gal(b1-4)GlcNAc(b1-2)Man(a1-3)[Gal(b1-4)GlcNAc(b1-3)Gal(b1-4)GlcNAc(b1-2)Man(a1-6)]Man(b1-4)GlcNAc(b1-4)[Fuc(a1-6)]GlcNAc
In short: as §1

[20] = molecular target: Gal(b1-4)GlcNAc(b1-3)Gal(b1-4)GlcNAc(b1-3)Gal(b1-4)GlcNAc(b1-2)Man(a1-3)[Gal(b1-4)GlcNAc(b1-3)Gal(b1-4)GlcNAc(b1-3)Gal(b1-4)GlcNAc(b1-2)Man(a1-6)]Man(b1-4)GlcNAc(b1-4)GlcNAc
In short: as §1

[21] = molecular target: Gal(b1-4)GlcNAc(b1-3)Gal(b1-4)GlcNAc(b1-6)[Gal(b1-3)]GalNAc
In short: as §1

[22] = molecular target: Gal6S(b1-4)Glc
In short: as §1

[23] = molecular target: GalNAc(a1-3)GalNAc
In short: as §1

[24] = molecular target: GalNAc(b1-3)Gal
In short: as §1

[25] = molecular target: GalNAc(b1-3)Gal(a1-4)Gal(b1-4)GlcNAc(b1-3)Gal(b1-4)Glc
In short: as §1

[26] = molecular target: GalNAc6S(b1-4)GlcNAc
In short: as §1

[27] = molecular target: GlcA(b1-3)Gal
In short: as §1

[28] = molecular target: GlcNAc(b1-2)Man(a1-3)[GlcNAc(b1-2)Man(a1-6)]Man(b1-4)GlcNAc(b1-4)[Fuc(a1-6)]GlcNAc
In short: as §1

[29] = molecular target: GlcNAc(b1-2)Man(a1-3)[GlcNAc(b1-4)][GlcNAc(b1-2)Man(a1-6)]Man(b1-4)GlcNAc(b1-4)[Fuc(a1-6)]GlcNAc
In short: as §1

[30] = molecular target: GlcNAc(b1-3)Gal(b1-4)GlcNAc
In short: as §1

B1: Protein L(A-C2) (Finegoldia magna), Q51912 (protein)
chain: ADEPIDLEKLEEKRDKENVGNLPKFDNEVKDGSENPMAKYPDFDDEASTRFETENNEFEEKKVVSDNFFDQSEHPFVENKEETPETPETDSEEEVTIKANLIFANGSTQTAEFKGTFEKATSEAYAYADTLKKDNGEYTVDVADKGYTLNIKFAGKEKTPEEPKEEVTIKANLIYADGKTQTAEFKGTFEEATAEAYRYADALKKDNGEYTVDVADKGYTLNIKFAGKEKTPEEPKEEVTIKANLIYADGKTQTAEFKGTFEEATAEAYRYADLLAKENGKYTVDVADKGYTLNIKFAGKEKTPEEPKEEVTIKANLIYADGKTQTAEFKGTFAEATAEAYRYADLLAKENGKYTADLEDGGYTINIRFAGKKVDEKPEEKEQVTIKENIYFEDGTVQTATFKGTFAEATAEAYRYADLLSKEHGKYTADLEDGGYTINIRFAGKEEPEETPEKPEVQDGYASYEEAEAAAKEALKNDDVNKSYTIRQGADGRYYYVLSPVEAEEEKPEAQNGYATYEEAEAAAKKALENDPINKSYSIRQGADGRYYYVLSPVEAE
- glycan array binding signal (z-score) [1]: -0.969
- glycan array binding signal (z-score) [2]: -0.355
- glycan array binding signal (z-score) [3]: 2.89
- glycan array binding signal (z-score) [4]: 6.17
- glycan array binding signal (z-score) [5]: -0.485
- glycan array binding signal (z-score) [6]: 3.52
- glycan array binding signal (z-score) [7]: 1.71
- glycan array binding signal (z-score) [8]: 0.052
- glycan array binding signal (z-score) [9]: -0.101
- glycan array binding signal (z-score) [10]: -0.933
- glycan array binding signal (z-score) [11]: -0.284
- glycan array binding signal (z-score) [12]: -0.164
- glycan array binding signal (z-score) [13]: 0.716
- glycan array binding signal (z-score) [14]: 0.568
- glycan array binding signal (z-score) [15]: 3.16
- glycan array binding signal (z-score) [16]: -0.365
- glycan array binding signal (z-score) [17]: -0.975
- glycan array binding signal (z-score) [18]: -0.468
- glycan array binding signal (z-score) [19]: 0.357
- glycan array binding signal (z-score) [20]: 3.21
- glycan array binding signal (z-score) [21]: 3.67
- glycan array binding signal (z-score) [22]: -0.354
- glycan array binding signal (z-score) [23]: -0.445
- glycan array binding signal (z-score) [24]: -0.354
- glycan array binding signal (z-score) [25]: 0.127
- glycan array binding signal (z-score) [26]: -0.775
- glycan array binding signal (z-score) [27]: -0.562
- glycan array binding signal (z-score) [28]: 2.85
- glycan array binding signal (z-score) [29]: -0.153
- glycan array binding signal (z-score) [30]: -0.623
